Source: PubChem BioAssay

How the values were obtained:
[1] = system: Botulinum neurotoxin type F light chain protease (Clostridium botulinum); test: Clostridium botulinum type F light chain protease inhibitors, microsphere substrate cleavage, validation (AID 588459); conditions: multiplex microsphere protease substrate cleavage assay, flow cytometry; at 10 µM; active compounds read high
[2] = target: Botulinum neurotoxin type A (Clostridium botulinum) (UniProt P0DPI0); test: BoNT/A light chain protease inhibitors, biochemical, multiplex microsphere flow cytometry, validation set (AID 588460); conditions: at 10 µM, active compounds read high
[3] = target: Lethal factor (Bacillus anthracis) (UniProt P15917); test: Bacillus anthracis lethal factor inhibition, microsphere flow cytometry protease assay, validation at 10 µM (AID 588461); conditions: multiplex microsphere protease cleavage assay, active compounds read high

Measured: inhibition

Nc1ccn([C@@H]2O[C@H](CO)[C@@H](O)[C@@H]2O)c(=O)n1
inactive: [1] -1.4% | [2] -0.7% | [3] -1.8%

CCOC(=O)Cn1c(C)cc(=O)c2ccccc21
inactive: [1] 6.3% | [2] 1.7% | [3] 9.6%

CCc1cc2c(=O)c(-c3ccc4c(c3)OCCO4)coc2c(CN2CCCCC2C)c1O (stereo not drawn)
inactive: [1] 2.5% | [2] 0.3% | [3] -1%

O=C1N=c2ccccc2=C1c1[nH]c(=S)[nH]c1O
inactive: [1] 3.3% | [2] -0.7% | [3] 7%

CC(C)CCc1noc(CN2CCC(CCN3CCCC3=O)CC2)n1
inactive: [1] 1% | [2] 0.2% | [3] 3.1%

CCN(CCCCCN(C)C)Cc1cc2ccccc2o1
inactive: [1] 4.7% | [2] -1.1% | [3] 8.8%

Cc1cnc(N)c2c(=O)oc3ccccc3c12
inactive: [1] 1.3% | [2] 0.4% | [3] -4.6%

O=C1c2ccccc2C(=O)C1c1ccccc1
inactive: [1] -2.6% | [2] 0.2% | [3] 9.8%

CCSC(SCC)[C@H](O)[C@@H](O)[C@H](O)[C@H](O)CO
inactive: [1] 3.3% | [2] -0.7% | [3] -1.5%

CCOc1ccc(CC2CCC(=O)NC2=O)cc1 (stereo not drawn)
inactive: [1] -3% | [2] -0.5% | [3] -1.5%

O=C(CCCC(=O)OCC1CCCO1)OCC1CCCO1 (stereo not drawn)
inactive: [1] 1.9% | [2] -0.9% | [3] -1.6%

CN=C1c2cc3cc(OC)ccc3n2CCN1C
inactive: [1] -1.5% | [2] -0.6% | [3] -0.1%

CC(=O)Oc1ccc(C(=O)O)cc1OC(C)=O
inactive: [1] -0.7% | [2] 0.4% | [3] 2.4%

CCOC(=O)Nc1ccc2c(c1)N(C(=O)CCN1CCOCC1)c1ccccc1S2
inactive: [1] -1.6% | [2] -1.4% | [3] 0.2%

COc1cc2c(cc1OC)C(c1ccccc1)=NCC2
inactive: [1] 0.6% | [2] 0.8% | [3] 7%

CCOC(=O)c1ccc(N2C(=O)C(CC(N)=O)N(CCc3ccc(OC)c(OC)c3)C2=S)cc1 (stereo not drawn)
inactive: [1] 2% | [2] 1.1% | [3] -0.3%

C(=C\c1ccc2ccccc2n1)/c1ccccc1
inactive: [1] 1.3% | [2] 0.8% | [3] -3.3%

Cc1nc2sccn2c(=O)c1CCN1CCC(=C(c2ccc(F)cc2)c2ccc(F)cc2)CC1
inactive: [1] -6% | [2] -0.2% | [3] -7.2%

Cc1cc(O)c(C(=O)Cc2csc(C)n2)c(O)c1
inactive: [1] -5.7% | [2] -2.4% | [3] 0.7%

COc1ccc(C2C(C(=O)c3ccco3)=C(O)C(=O)N2CC2CCCO2)cc1 (stereo not drawn)
inactive: [1] 1.3% | [2] 0.2% | [3] -4.2%

CCOC(=O)c1cccc(C(=O)OCC)n1
inactive: [1] 3.1% | [2] -0.6% | [3] -6.9%

CCc1cc(-c2[nH]ncc2-c2ccc3c(c2)OCO3)c(O)cc1O
inactive: [1] -0.4% | [2] -0.4% | [3] 2.3%

C[C@]12CC[C@@H]3c4ccc(O)cc4CC[C@H]3[C@@H]1CC[C@@H]2O
inactive: [1] 3.3% | [2] 1.1% | [3] -1.3%

CC(C)NC(=O)C1(c2ccccc2)CCOCC1
inactive: [1] -2.6% | [2] -0.5% | [3] -2.6%

C[C@]12CC[C@H]3C(=CCc4cc(O)ccc43)[C@@H]1CCC2=O
inactive: [1] 0.5% | [2] -0.6% | [3] 2.9%

Clc1ccc2c(c1)CCc1cccnc1C2=C1CCNCC1
inactive: [1] -4.1% | [2] -0.7% | [3] 5.5%

COC(=O)c1ccccc1NC(=O)c1ccc(COc2ccc3c(c2)CCC3)cc1
inactive: [1] 2.7% | [2] -0.5% | [3] 2%

CC(=O)/C=C/c1ccc(C)o1
inactive: [1] 3.8% | [2] 0.9% | [3] 3%

Cc1cc(=O)c2c(O)c(O)ccc2o1
inactive: [1] 1.8% | [2] 2.5% | [3] -0.2%

CC(=O)N1CC2(C)CN(C(C)=O)CC(C)(C1)C2
inactive: [1] -2.3% | [2] -1.6% | [3] 7.3%

COc1ccc(C2=C(CN(C)C)C(c3ccccc3)c3ccccc3O2)cc1 (stereo not drawn)
inactive: [1] -3% | [2] -3.7% | [3] -2.3%
